TEAD-YAP block – TEAD-YAP interaction inhibition | inhibition, % at 9.12 µM | AID 1259422 | 640,000 compounds, 1.4% hits | HEK-TIYL cells, TEAD-Gal4/YAP UAS-luciferase luminescence; in the data active = inhibition above about 32%;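 note: 0% = median of test compound wells and 100% = reference inhibitor wells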
MITF primary – inhibitors of human MITF | O75030 | AlphaScreen MITF homodimerization, bead proximity signal | inhibition, % at 2.6 µM | 650,000 compounds, 0.91% hits | AID 1259374; in the data active = inhibition above about 50%;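 note: 0% = vehicle wells with protein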
GPR151 activ – activators of human GPR151 | activation, % at 11.2 µM | PathHunter beta-arrestin GPR151 cells, luminescence | Q8TDV0 | 650,000 compounds, 1% hits | AID 1508602; in the data active = activation above about 4.9%;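 note: 0% = median of compound wells and 100% = cells with positive control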
FBW7 activator – human FBW7 E3 ligase activation, primary screen | normalized activity (activation), % at 26.1 µM | Q969H0 | AlphaScreen FBW7–phospho-cyclin E peptide binding, activator screen | 650,000 compounds, 0.13% hits | AID 1259310; in the data active = normalized activity above about 1.9%;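 note: purified mutant Fbw7 with reduced substrate affinity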
GPR151 conf act – confirmation of human GPR151 activators; GPR151 PathHunter beta-arrestin cells, luminescence, 90 min; % of EA-reagent control over plate median; shares compounds with GPR151 activ; 6,700 tested, under 10 active; activation, % at 11.2 µM; AID 1508609;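 active = mean percent activation across replicates above the confirmation screen cutoff of 4.91%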
GPR119 counter – GPR119 activation, counter-screen for GPR151 activators; shares compounds with GPR151 activ; 6,700 compounds, 0.3% hits; GPR119 PathHunter beta-arrestin cells, luminescence, 90 min; 0 = compound-well median, 100 = enzyme-acceptor control; activation, % at 11.2 µM; AID 1508611;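 active = mean percent activation in the counterscreen above 29.09%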;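 note: counterscreen on off-target GPR119 to flag nonselective hits from the GPR151 activator screen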
Target sequence (Q8TDV5 whole entry, looked up): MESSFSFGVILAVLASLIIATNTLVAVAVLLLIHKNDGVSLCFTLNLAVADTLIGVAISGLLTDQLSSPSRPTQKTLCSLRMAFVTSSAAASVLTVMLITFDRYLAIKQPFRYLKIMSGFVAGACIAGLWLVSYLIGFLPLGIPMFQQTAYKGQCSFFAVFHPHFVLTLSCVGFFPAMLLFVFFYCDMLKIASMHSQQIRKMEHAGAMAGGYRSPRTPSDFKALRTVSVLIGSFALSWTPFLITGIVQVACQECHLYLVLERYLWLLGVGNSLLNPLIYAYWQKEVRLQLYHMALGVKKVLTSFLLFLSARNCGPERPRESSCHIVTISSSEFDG
* marks the source's active call; other numbers are inactive results. The list is not random: actives were taken first. Their share in the collection is about 3.5%.

`CCC(Sc1nnc2c3ccccc3n(C)c2n1)C(=O)Nc1ccc(S(N)(=O)=O)cc1` (centres undefined) gave TEAD-YAP block -4.5, MITF primary -3.3, GPR151 activ 1.3 and FBW7 activator -0.1.
COCCCNC(=O)c1cc(C)nc2c1c(C)nn2-c1ccccc1Cl was read as TEAD-YAP block -6.2, MITF primary -0.5, GPR151 activ -1.5 and FBW7 activator 1.2.
Screening O=c1c2c(nc3nc(-c4ccccc4)[nH]n13)CCCC2 returned TEAD-YAP block 8.5, MITF primary 3.8, GPR151 activ 5.7*, FBW7 activator 0.1, GPR151 conf act -0.9 and GPR119 counter -8.5.
Screening O=C(NC(=S)Nc1ccc(F)cc1)C1CC1 returned TEAD-YAP block -2.4, MITF primary -7.3, GPR151 activ -0.6 and FBW7 activator -0.2.
CCOc1ccc(C2N(C)c3ccccc3N2C)cc1 was read as TEAD-YAP block -1.2, MITF primary 7.8, GPR151 activ 0.3 and FBW7 activator -0.1.
`CC(NC(=O)Nc1ccc(Cl)c(Cl)c1)c1ccncc1` (centres undefined) gave TEAD-YAP block 7.4, MITF primary 20.4, GPR151 activ -0.4 and FBW7 activator 0.1.
Screening Cc1ccc(S(=O)(=O)N2N=NC3C4CC(C5CC=CC54)C32)cc1 (centres undefined) returned TEAD-YAP block 4.6, MITF primary 7.6, GPR151 activ 0.6 and FBW7 activator 0.3.
COc1cccc(CCC(=O)N2CCCC(N3CCC(CO)CC3)C2)c1 (centres undefined) was read as TEAD-YAP block 9.7, MITF primary 12.5, GPR151 activ 8.1*, FBW7 activator 0.0, GPR151 conf act -0.4 and GPR119 counter -9.6.
For O=C(CCCc1ccccc1)NCCOc1ccccc1 the results were TEAD-YAP block -7.1, MITF primary 6.1, GPR151 activ 5.2*, FBW7 activator 0.3, GPR151 conf act -0.5 and GPR119 counter -1.3.
Screening Cc1ccc(N2C(=O)SC(Nc3ccc(F)cc3)C2=O)cc1 (centres undefined) returned TEAD-YAP block -14.4, MITF primary 7.1, GPR151 activ 5.4*, FBW7 activator 0.1, GPR151 conf act -0.2 and GPR119 counter -9.2.
COc1ccc(CCNc2nc(Nc3cccc(N(C)C)c3)ncc2C)cc1 was read as TEAD-YAP block 15.6, MITF primary 2.3, GPR151 activ 2.7 and FBW7 activator -0.3.
`O=C(Nc1ccccc1C(=O)O)c1cccc(N2C(=O)c3ccc(Oc4cccc([N+](=O)[O-])c4)cc3C2=O)c1` gave TEAD-YAP block 4.5, MITF primary 9.6, GPR151 activ 0.2 and FBW7 activator 0.0.
Screening O=C(NCCc1c[nH]c2ccccc12)/C(=C\c1ccco1)NC(=O)c1ccccc1 returned TEAD-YAP block 14.9, MITF primary 4.2, GPR151 activ -0.5 and FBW7 activator -0.1.
Screening CCNC(=S)N1CCn2cccc2C1c1ccc(OC)cc1 (centres undefined) returned TEAD-YAP block 10.2, MITF primary 10.8, GPR151 activ -0.6 and FBW7 activator 0.0.
Screening COCCCN1C(=O)C(=O)/C(=C(\O)c2ccccc2)C1c1ccc(C(C)C)cc1 (centres undefined) returned TEAD-YAP block 9.0, MITF primary 4.6, GPR151 activ 5.3*, FBW7 activator 0.0, GPR151 conf act -0.7 and GPR119 counter -4.5.
O=C(C1CC1)N1CCC(O)(c2ccccn2)CC1 was read as TEAD-YAP block -3.9, MITF primary 1.3, GPR151 activ 0.7 and FBW7 activator 0.0.
For COc1ccc(/C=C(/NC(=O)c2ccc(Br)cc2)C(=O)NCC(=O)O)cc1 the results were TEAD-YAP block -6.2, MITF primary 9.4, GPR151 activ -0.6 and FBW7 activator 0.1.
For Cc1ccc2c(c1)CN(CC(=O)NCc1cc(-c3ccccc3)n[nH]1)CC(C)O2 (centres undefined) the results were TEAD-YAP block -1.6, MITF primary 5.6, GPR151 activ 5.2*, FBW7 activator 0.0, GPR151 conf act 0.6 and GPR119 counter 6.6.
Screening CC1=NN(c2ccccc2)C(=O)C1C(=O)c1ccccc1 (centres undefined) returned TEAD-YAP block 25.1, MITF primary 5.9, GPR151 activ -1.3 and FBW7 activator -0.1.
Screening CCOc1ccc(CCNC(=O)c2cn(-c3ccc(OC)cc3)c(=O)c3ccccc23)cc1 returned TEAD-YAP block 10.8, MITF primary -49.4, GPR151 activ 7.0*, FBW7 activator -0.1, GPR151 conf act -0.2 and GPR119 counter -6.1.
Screening Cc1ccc(NC(=O)c2cnc(SCc3cccnc3)n(C)c2=O)cc1C returned TEAD-YAP block -28.6, MITF primary -7.5, GPR151 activ 10.0*, FBW7 activator -0.1, GPR151 conf act -0.8 and GPR119 counter -17.6.
